In all, about 320,000 compounds went through this assay and about 22,000 (6.9%) were called active. Where a call stands in place of a potency, no number is given. Another 27% or so got no clear call; they are omitted. The sample holds actives, similar compounds and a random draw of the others, so the mix is not that of the screen. Calls follow the shape of the dose curve; as a rule, active = well fitted inhibition curve with a large enough effect; inconclusive = small, poorly fitted or top-dose-only effect, or another doubt; inactive = no such curve, though single readings can be large or run the other way.
Potency is read from the fitted curve at half-maximal effect.

The nature of the assay: Primary qHTS for delayed death inhibitors of the malarial parasite plastid, 96 hour incubation. The conditions noted are these: P. falciparum luciferase reporter growth; series mostly up to 28.7 µM. The method, boiled down:
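Readout is luminescence from an integrated firefly luciferase in P. falciparum. Red cells, 2% hematocrit and 0.05% parasitemia final, were cultured with compound through two parasite generations (96 hours) at 37 C, 5% CO2.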
Take `CCN(CCO)C(=S)Nc1cc(C(=O)OC)ccc1C(=O)OC`: the Potency entry is “inactive”.

Turning to `Cn1c(Nc2cccc(Cl)c2)nc2ccccc21`, the Potency entry is “inactive”.

Take `CCOCCn1c(-c2ccccc2)nc2ccccc21`: the Potency result was “inactive”.

In the case of `CC(=O)Nc1cccc(C(=O)OCC(=O)NCc2cc(C)c(O)c(C)c2)c1`, the Potency result is “inactive”.

Take `CN(C)c1ccc(S(=O)(=O)NCC(=O)NCC2CCCCC2)cc1[N+](=O)[O-]`: the Potency result was “inactive”.

Regarding `CC(C)Nc1nnc(SCC(=O)c2c[nH]c3ccccc23)s1`, the Potency is 10.4 µM (active).

On to `Cc1cccc(C)c1NC(=O)CCCSc1nnc(-c2ccco2)n1-c1ccccc1`, for which the Potency entry is “inactive”.

On to `Cc1cccc(N2CCN(c3ccc(C(N)=O)cc3[N+](=O)[O-])CC2)c1C`, for which the Potency entry is “inactive”.

Consider `O=C(Cn1nnc2ccccc2c1=O)NCc1ccc(Cl)cc1`, for which the Potency result was “inactive”.

Turning to `CCc1c(C)nc2cc(-c3cccs3)[nH]n2c1=O`, the Potency was 2.08 µM (active).

Regarding `Oc1ccc(CN2CCN(c3ncccn3)CC2)cc1`, the Potency result is “inactive”.

Turning to `Cc1ccc(-c2noc(C3CCCN(C(=O)c4cccc(Cl)c4)C3)n2)o1` (stereo not given), the Potency result was “inactive”.

Regarding `O=C(C1CC(=O)N(C2CCCC2)C1)N1CCN(c2cccc(C(F)(F)F)c2)CC1` (stereo not given), the Potency entry is “inactive”.

For `Cc1cc(=O)oc2cc(OCC(=O)Nc3nnc(C4CC4)s3)ccc12`, the Potency entry is “inactive”.

On to `CC(C)(C)c1ccc(CN2C(=O)c3ccccc3S2(=O)=O)cc1`, for which the Potency entry was “inactive”.

In the case of `Cc1ccc(N(C(=O)CNC(=O)c2ccco2)C(C(=O)NC2CCCC2)c2ccncc2)cc1` (stereo not given), the Potency result was “inactive”.

On to `CCOc1cc(/C=N/NC(=O)c2ccc(CSc3nncn3C)cc2)ccc1OCC(=O)N1CCOCC1`, for which the Potency was 11.7 µM (active).

As for `CCOc1ccc(NC(=S)NC(=O)/C=C/c2ccc(OC)cc2)c([N+](=O)[O-])c1`, the Potency entry is “inactive”.

Turning to `COc1cccc(C(=O)OCC(=O)c2[nH]c(C)c(C(C)=O)c2C)c1`, the Potency result is “inactive”.

Turning to `O=C(NCCS(=O)(=O)N1CCN(c2ccccc2F)CC1)c1ccc(Br)o1`, the Potency entry was “inactive”.

For `CCOc1ccccc1NS(=O)(=O)c1cc2c3c(c1)C(C)C(=O)N3CCC2` (stereo not given), the Potency entry is “inactive”.

As for `O=C(CN1CCN(S(=O)(=O)/C=C/c2ccccc2)CC1)Nc1ccc(N2CCOCC2)cc1`, the Potency result is “inactive”.

In the case of `COc1ccc(CC(=O)Nc2c(C(N)=O)oc3ccccc23)cc1`, the Potency entry was “inactive”.

As to `O=C(CCc1ccc(S(=O)(=O)N2CCOCC2)cc1)NN=C1CCCCCCC1`, the Potency entry was “inactive”.

With `CCOC(=O)Cc1csc(NC(=O)CSc2nc(C)cc(=O)[nH]2)n1`, the Potency result was “inactive”.

In the case of `COCC1CCN(C(=O)CCc2nnc(C3(c4ccc(Cl)cc4)CCC3)o2)C1` (stereo not given), the Potency result was “inactive”.

For the compound `Cc1cc(NC(=O)c2ccco2)c(=O)n(Cc2c(F)cccc2Cl)c1`, the Potency entry is “inactive”.

For the compound `O=C1NCCn2nc3ccccc3c21`, the Potency result was “inactive”.

`O=C(Cc1cccc2ccccc12)NCCC1=CCCCC1`: the Potency result is “inactive”.

`Cc1ccc(C)c(OCc2cc(C(=O)N3CCN(c4cnccn4)CC3)no2)c1`: the Potency entry is “inactive”.

Turning to `C=CCNc1scc(-c2ccccc2)[n+]1CC=C`, the Potency entry was “inactive”.

Regarding `C/C(CC(=O)NCc1ccc(Cl)cc1)=N\NC(=O)COc1ccc(C)cc1Br`, the Potency entry was “inactive”.

`O=C(NCc1cccnc1)c1cn(-c2ccccc2)nc1-c1cccs1`: the Potency result is “inactive”.

On to `CCOc1ccc(NC(=O)CCS(=O)(=O)c2ccc3c(c2)CCCN3C(=O)CC)cc1`, for which the Potency was 9.28 µM (active).

With `CCSc1nc(-c2ccc(OC)cc2)cc(-c2ccc(OC)cc2)c1C#N`, the Potency was 4.65 µM (active).

For `O=C1OCC2=C1C(c1ccccc1)CC(=O)N2c1cccc(F)c1` (stereo not given), the Potency entry was “inactive”.

In the case of `Cc1nnc(Nc2ccccc2F)s1`, the Potency entry was “inactive”.

Take `O=C(C1CCC1)N1CCN(S(=O)(=O)c2ccc([N+](=O)[O-])cc2)CC1`: the Potency was 10.4 µM (active).

With `CCNS(=O)(=O)c1ccc(CCC(=O)N2CCN(c3ccc(OC)cc3)CC2)cc1`, the Potency result was “inactive”.

As for `O=C(Nc1nnc(C2CC2)s1)c1cc(Cl)sc1Cl`, the Potency entry was “inactive”.

Turning to `CCn1c(CC(=O)Nc2ccccc2C)nnc1SCC(=O)NC1=NCCS1`, the Potency result is “inactive”.

Consider `COc1ccc(C(=O)NNC(=S)NC(=O)c2ccccc2)cc1`, for which the Potency was 6.57 µM (active).

For the compound `O=C(C1CC(=O)N(C2CCCCC2)C1)N1CCN(c2ccccc2)CC1` (stereo not given), the Potency entry is “inactive”.

Take `O=C(c1cc(-c2ccco2)nc2ccccc12)N(Cc1nnc(-c2ccc(Cl)cc2)o1)C1CC1`: the Potency is 2.08 µM (active).

For `COc1ccc(CNc2nc3c(c(=O)[nH]c(=O)n3C)n2Cc2ccccc2)cc1`, the Potency result was “inactive”.

In the case of `Cc1nn(Cc2ccccc2Cl)c(Cl)c1C(=O)OC(C(=O)NC(N)=O)C(C)C` (stereo not given), the Potency is 13.1 µM (active).

As for `CC(=O)c1cccc(NC(=O)c2cc(C)nn2-c2ccccc2)c1`, the Potency result was “inactive”.

For `COc1ccc(CNS(=O)(=O)c2ccc(NC(=O)N3CCCCC3)cc2)cc1`, the Potency result was “inactive”.

With `CC(OC(=O)c1ccccc1NCCO)C(=O)Nc1ccnn1C(C)C` (stereo not given), the Potency result is “inactive”.

For the compound `CSc1sc(C(=O)NNC(=O)c2ccc(Cl)cc2)c2c1C=CCC2`, the Potency result is “inactive”.

In the case of `O=C(CCc1nnc(Cc2ccc3c(c2)OCO3)o1)NCCc1ccccc1Cl`, the Potency result is “inactive”.

`CC(CC(=O)Nc1ccc(F)cc1F)S(=O)(=O)c1ccc2c(c1)NC(=O)CO2` (stereo not given): the Potency was 6.57 µM (active).

Take `O=c1c2ccccc2cnn1Cc1n[nH]c(=S)n1-c1ccccc1F`: the Potency result was “inactive”.

For `CN1CCC(CN)(N2CCN(c3ccccc3)CC2)CC1`, the Potency is 11.7 µM (active).

Turning to `CN(C)CC(O)COc1ccc(C(C)(C)c2ccc(OCC(O)CN(C)C)cc2)cc1` (stereo not given), the Potency result is “inactive”.

With `COc1ccccc1C(=O)Nc1ccnn1C1CCN(C(=O)C(C)(C)C)CC1`, the Potency result was “inactive”.

Take `NS(=O)(=O)c1ccc(CCNC(=O)CNC(=O)Cc2ccccc2)cc1`: the Potency entry was “inactive”.

In the case of `O=C(O)c1c(NC(=O)N2CCCC2)sc2c1CCCC2`, the Potency entry was “inactive”.

As for `COc1cc(OC)cc(-c2cc3nc(C4CCN(C(=O)OC(C)(C)C)CC4)cc(=O)n3[nH]2)c1`, the Potency was 1.65 µM (active).

In the case of `N#CCCN(C(=O)COC(=O)c1ccc(S(=O)(=O)N2CCCCCC2)cc1)c1ccccc1`, the Potency entry is “inactive”.

Regarding `Cc1[nH]c2ccccc2c1C(=O)CN1CC(C)CC(C)C1` (stereo not given), the Potency result was “inactive”.

As for `CN(C)CCCn1c(SCc2ccc(Cl)cc2)nnc1-c1ccncc1`, the Potency is 2.94 µM (active).

Consider `COc1ccc(NC(=O)CSc2nnc(Cc3ccccc3)c(=O)n2N)cc1`, for which the Potency result is “inactive”.

With `CCCCNC(=O)N(O)C1N(/N=C/c2ccc(N(C)C)cc2)C(=S)SC1(C)C` (stereo not given), the Potency result is “inactive”.

With `NC(=O)c1c(NC(=O)CSc2nc(N)cc(=O)[nH]2)sc2c1CCCC2`, the Potency result was “inactive”.

In the case of `O=C(CSc1nnc(-c2cnccn2)n1Cc1ccco1)c1ccc(Cl)c(Cl)c1`, the Potency entry was “inactive”.

In the case of `CCNc1ccc(C(=O)OCC(=O)N2c3ccccc3NC(=O)C2(C)C)cc1[N+](=O)[O-]`, the Potency was 9.28 µM (active).

As for `O=C(O)c1ccc(OCC2CCCO2)cc1` (stereo not given), the Potency result is “inactive”.

For the compound `Cc1cc(NC(=O)c2ccccc2C)no1`, the Potency result was “inactive”.

For `Cc1cccc(C)c1N1C(=O)CN(Cc2ccccc2)C1=S`, the Potency entry was “inactive”.

Values taken from PubChem BioAssay AID504834 (National Center for Advancing Translational Sciences (NCATS), 2011).
